Assay results reported in the supplement of paper PMC8371130.
Structures can show the parent of a compound that is named as a salt.

System: HL-1
Test: relative cell viability (CellTiter-Glo) vs DMSO control (% of DMSO control); higher = more viable cells
Method in brief: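 Compounds at 40, 200, 1000 or 5000 nM in 0.01% DMSO were added to HL-1 mouse atrial cardiomyocytes plated at 1000 cells per well in 384-well plates. The next day, cells were exposed to 1% O2 for 48 h and then reoxygenated for 24 h, or left in normoxia for the same time. Viability was read with CellTiter-Glo luminescence and normalised to vehicle-treated controls.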

[1] = oxygen condition: hypoxia 48 h (1% O2) + reoxygenation 24 h, 40 nM
[2] = oxygen condition: hypoxia 48 h (1% O2) + reoxygenation 24 h, 200 nM
[3] = oxygen condition: hypoxia 48 h (1% O2) + reoxygenation 24 h, 1000 nM
[4] = oxygen condition: hypoxia 48 h (1% O2) + reoxygenation 24 h, 5000 nM
[5] = oxygen condition: normoxia 72 h, 40 nM
[6] = oxygen condition: normoxia 72 h, 200 nM
[7] = oxygen condition: normoxia 72 h, 1000 nM
[8] = oxygen condition: normoxia 72 h, 5000 nM

Row | Structure (SMILES) | relative cell viability [1] | relative cell viability [2] | relative cell viability [3] | relative cell viability [4] | relative cell viability [5] | relative cell viability [6] | relative cell viability [7] | relative cell viability [8]
1 | C#C[C@]1(O)CC[C@H]2[C@@H]3CCC4=CC(=O)CC[C@@H]4[C@H]3CC[C@@]21C [norethindrone] | 97.6 | 100 | 97 | 105 | 102 | 108 | 100 | 113
2 | CC[C@]1(O)C[C@H]2CN(CCc3c([nH]c4ccccc34)[C@@](C(=O)OC)(c3cc4c(cc3OC)N(C=O)[C@H]3[C@@](O)(C(=O)OC)[C@H](OC(C)=O)[C@]5(CC)C=CCN6CC[C@]43[C@@H]65)C2)C1 [Vincristine] | 38.3 | 40.4 | 44.4 | 42 | 32.5 | 29.1 | 32.3 | 41.1
3 | CN1CCOC(c2ccccc2)c2ccccc2C1 (stereo not drawn) [Nefopam HCl] | 95.1 | 74.3 | 43.9 | 93.2 | 60.3 | 45.5 | 44.4 | 68.8
4 | CN1CCN2c3ccccc3Cc3ccccc3C2C1 (stereo not drawn) [Mianserin hydrochloride] | 74.7 | 97.7 | 84 | 107 | 63.6 | 92.5 | 98.1 | 111
5 | NC12CC3CC(CC(C3)C1)C2 [Amantadine hydrochloride] | 107 | 110 | 93.3 | 32.7 | 102 | 101 | 101 | 84.9
6 | Cn1nnc2c(C(N)=O)ncn2c1=O [Methazolastone] | 102 | 106 | 111 | 106 | 114 | 106 | 107 | 112
7 | CN(C)CC/C=C1/c2ccccc2COc2ccc(CC(=O)O)cc21 [Olopatadine hydrochloride] | 93 | 92.6 | 92.2 | 99.1 | 89.6 | 91.6 | 97.1 | 102
8 | Cn1c([N+](=O)[O-])cnc1COC(N)=O [Ronidazole] | 107 | 112 | 106 | 118 | 112 | 113 | 121 | 110
9 | C[C@@H]1CC(=O)NN=C1c1ccc(NN=C(C#N)C#N)cc1 [Levosimendan] | 101 | 103 | 102 | 108 | 95.9 | 103 | 105 | 103
10 | O=C1c2ccccc2C(=O)C1c1ccccc1 [Phenindione] | 97 | 105 | 95.1 | 113 | 108 | 107 | 102 | 108
11 | COC(=O)C1=C(C)NC(C)=C(C(=O)OCCN2CCN(C(c3ccccc3)c3ccccc3)CC2)C1c1cccc([N+](=O)[O-])c1 (stereo not drawn) [Manidipine] | 103 | 103 | 99.6 | 105 | 102 | 99.2 | 103 | 103
12 | Clc1ccc(COC(Cn2ccnc2)c2ccc(Cl)cc2Cl)cc1 (stereo not drawn) [Econazole nitrate] | 102 | 104 | 106 | 108 | 110 | 105 | 102 | 105
13 | CCC(NC(C)C)C(O)c1ccc(O)c(O)c1 (stereo not drawn) [Isoetharine Mesylate] | 98.5 | 96.3 | 95.5 | 106 | 95.4 | 107 | 78.7 | 111
14 | CC(=O)O[C@H]1CC[C@@]2(C)C(=CC[C@@H]3[C@@H]2CC[C@]2(C)C(c4cccnc4)=CC[C@@H]32)C1 [Abiraterone Acetate] | 104 | 103 | 101 | 117 | 97.2 | 99.2 | 102 | 115
15 | CC1COc2c(N3CCN(C)CC3)c(F)cc3c(=O)c(C(=O)O)cn1c23 (stereo not drawn) [Ofloxacin] | 99.3 | 99.8 | 97.8 | 108 | 98.5 | 97.3 | 62.4 | 115
16 | CCCc1nc(C(C)(C)O)c(C(=O)OCc2oc(=O)oc2C)n1Cc1ccc(-c2ccccc2-c2nnn[nH]2)cc1 [Olmesartan medoxomil] | 93.8 | 99.2 | 94.7 | 105 | 97 | 98.2 | 96.7 | 95.7
17 | CCCS(=O)(=O)Nc1ccc(F)c(C(=O)c2c[nH]c3ncc(-c4ccc(Cl)cc4)cc23)c1F [Vemurafenib] | 102 | 111 | 107 | 111 | 104 | 96.2 | 106 | 118
18 | O=c1oc2c(O)c(O)cc3c(=O)oc4c(O)c(O)cc1c4c23 [Ellagic acid] | 113 | 104 | 114 | 124 | 101 | 113 | 118 | 119
19 | COc1cc2c(cc1O)CC[C@@H]1[C@@H]2CC[C@]2(C)[C@@H](O)CC[C@@H]12 [2-Methoxyestradiol] | 106 | 104 | 102 | 112 | 102 | 105 | 102 | 109
20 | C[C@]12C=CC(=O)N[C@@H]1CC[C@@H]1[C@@H]2CC[C@]2(C)[C@@H](C(=O)Nc3cc(C(F)(F)F)ccc3C(F)(F)F)CC[C@@H]12 [Dutasteride] | 104 | 106 | 109 | 108 | 105 | 106 | 113 | 99.6
21 | C=C1c2cccc(O)c2C(=O)C2=C(O)[C@]3(O)C(=O)C(C(N)=O)=C(O)[C@@H](N(C)C)[C@@H]3[C@@H](O)[C@H]12 [Methacycline hydrochloride] | 98.1 | 99.7 | 107 | 109 | 102 | 105 | 103 | 99.7
